Experimental data: the supplement of paper PMC7858590
Values joined by “and” are separate entries in the source; they are usually repeats but may differ in a detail not shown here. Equal entries are not always repeated. ± gives the standard deviation of the averaged measurements.

test system: human monocyte-derived macrophages (polarized); assay: cell shape (eccentricity) Z-score vs DMSO control; higher = more elongated, M2-like morphology; settings: 5 µM; 24 h; macrophage state: M1-polarized (IFNg + TNFa), cytokines present during treatment
Protocol: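 Primary-screen hits were rescreened on polarized hMDMs with the differentiating cytokines (IL-4 + IL-13 or IFNg + TNFa) kept in the medium during treatment with compound at 5 uM for 24 h. The eccentricity Z-score vs DMSO wells is averaged over experiments.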

Question: For Nc1ncnc2n[nH]c(Nc3ccc(F)cc3)c12, which “cell shape (Z-score)” value is on record?
Answer: 3.71

Question: With COc1cc(C(=O)N2CCC(N3CCN(C)CC3)CC2)ccc1Nc1ncc2c(n1)N(C)c1ccccc1C(=O)N2C as the compound, how does the “cell shape (Z-score)” value read?
Answer: -5.99

Question: CC1(CCOC2OC(CO)C(O)C(O)C2O)CCC2C(=CCC3C(C)(C(=O)O)CCCC23C)C1 (stereo unspecified) was tested. Which “cell shape (Z-score)” value did it give?
Answer: -2.26

Question: How did the “cell shape (Z-score)” value turn out when Cc1c(C(N)=O)cc([N+](=O)[O-])cc1[N+](=O)[O-] was run?
Answer: 3.38

Question: How did the “cell shape (Z-score)” value turn out when C[C@@H](Oc1cc(-c2cnn(C3CCNCC3)c2)cnc1N)c1c(Cl)ccc(F)c1Cl was run?
Answer: 7.6

Question: With Cc1ccc(S(=O)(=O)OCC(=O)Nc2ccc(C(=O)O)c(O)c2)cc1 as the compound, how does the “cell shape (Z-score)” value read?
Answer: -2.63

Question: For OC[C@H](Cc1ccccc1)Nc1nc(Oc2ccc3c(c2)CCC3)nc2c1ncn2Cc1ccc(-c2ccccc2)cc1, which “cell shape (Z-score)” value is on record?
Answer: 7.52

Question: With COc1cccc2c1C(=O)c1c(O)c3c(c(O)c1C2=O)C[C@@](O)(C(=O)CO)C[C@@H]3O[C@H]1C[C@H](N)[C@H](O)[C@H](C)O1 as the compound, how does the “cell shape (Z-score)” value read?
Answer: 22

Question: With CCc1cnn2c(NCc3ccc[n+]([O-])c3)cc(N3CCCC[C@H]3CCO)nc12 as the compound, how does the “cell shape (Z-score)” value read?
Answer: 8

Question: Which “cell shape (Z-score)” value does the source give for C/C=C/c1ccc2c(c1)O[C@@H](CN(C)C(=O)c1ccccc1)[C@@H](C)CN([C@@H](C)CO)S2(=O)=O here?
Answer: -5.32

Question: Cn1c2ccccc2c2c3c(c4c5ccccc5n(CCC#N)c4c21)CNC3=O was tested. Which “cell shape (Z-score)” value did it give?
Answer: 4.83

Question: How did the “cell shape (Z-score)” value turn out when C#Cc1cccc(Nc2ncnc3cc(OCCOC)c(OCCOC)cc23)c1 was run?
Answer: 11.8

Question: COc1ccc([C@H]2CNC(=O)C2)cc1OC1CCCC1 was tested. Which “cell shape (Z-score)” value did it give?
Answer: -2.33

Question: With Cn1cc(C2=C(c3cn(CCCSC(=N)N)c4ccccc34)C(=O)NC2=O)c2ccccc21 as the compound, how does the “cell shape (Z-score)” value read?
Answer: 17.6

Question: CCN(CC)C(=S)SSC(=S)N(CC)CC was tested. Which “cell shape (Z-score)” value did it give?
Answer: -3.98

Question: With CC1CC(=O)c2c(ccc3c2C(=O)c2cccc(O)c2C3O)C1 (stereo unspecified) as the compound, how does the “cell shape (Z-score)” value read?
Answer: -2.52

Question: For NC(=O)C1CCCc2c1[nH]c1ccc(Cl)cc21 (stereo unspecified), which “cell shape (Z-score)” value is on record?
Answer: -2.04

Question: With O=C(Cc1ccc(-c2ccc(OCCN3CCOCC3)cc2)cn1)NCc1ccccc1 as the compound, how does the “cell shape (Z-score)” value read?
Answer: 9.67

Question: With COc1cc2ncn(-c3cc(OCc4ccccc4C(F)(F)F)c(C(N)=O)s3)c2cc1OC as the compound, how does the “cell shape (Z-score)” value read?
Answer: 13.5

Question: C(=N\NC1=NCCN1)/c1c2ccccc2c(/C=N/NC2=NCCN2)c2ccccc12 was tested. Which “cell shape (Z-score)” value did it give?
Answer: 33.2

Question: COc1ccc(-c2cc(=O)c3c(O)cc(O)cc3o2)cc1O was tested. Which “cell shape (Z-score)” value did it give?
Answer: 3.77

Question: How did the “cell shape (Z-score)” value turn out when CC[C@]1(O)C[C@@H]2CN(CCc3c([nH]c4ccccc34)[C@@](C(=O)OC)(c3cc4c(cc3OC)N(C)[C@H]3[C@@](O)(C(=O)OC)[C@H](OC(C)=O)[C@]5(CC)C=CCN6CC[C@]43[C@@H]65)C2)C1 was run?
Answer: 6.51

same assay, conditions: 5 µM; 24 h; macrophage state: M2-polarized (IL-4 + IL-13), cytokines present during treatment

Question: With COc1ccc(/C=C/C(=O)O)cc1OC as the compound, how does the “cell shape (Z-score)” value read?
Answer: 1.19

Question: How did the “cell shape (Z-score)” value turn out when CC1(C)O[C@@H]2C[C@H]3[C@@H]4CCC5=CC(=O)CC[C@]5(C)[C@@]4(F)[C@@H](O)C[C@]3(C)[C@]2(C(=O)CCl)O1 was run?
Answer: -13.7

Question: Which “cell shape (Z-score)” value does the source give for CCCc1c(OCC(O)COc2ccc3c(=O)cc(C(=O)O)oc3c2CCC)ccc(C(C)=O)c1O (stereo unspecified) here?
Answer: -2.27

Question: For CC(=O)O[C@@H]1C[C@H]2C(C)(C)C(=O)CC[C@]2(C)[C@H]2CC[C@@]3(C)[C@H](c4ccoc4)OC(=O)[C@H]4O[C@]43[C@@]21C, which “cell shape (Z-score)” value is on record?
Answer: -5.73

Question: How did the “cell shape (Z-score)” value turn out when C[C@@]12C[C@]3(O)O[C@H](O1)C1(COC(=O)c4ccccc4)[C@H]3C[C@@]12O[C@@H]1O[C@H](COC(=O)c2ccccc2)[C@@H](O)[C@H](O)[C@H]1O was run?
Answer: -2.92

Question: For COc1cc2c(cc1-c1coc3c4c(ccc3c1=O)OC(C)(C)C=C4)OCO2, which “cell shape (Z-score)” value is on record?
Answer: -5.25

Question: For CC1=CC[C@@]2(C)CC[C@@](O)(C(C)C)[C@@H]2[C@@H](O)C1, which “cell shape (Z-score)” value is on record?
Answer: -2.34 ± 1.2

Question: Which “cell shape (Z-score)” value does the source give for COc1ccc(C(=O)CC2(O)C(=O)Nc3c(Cl)ccc(Cl)c32)cc1 (stereo unspecified) here?
Answer: -16.1

Question: For COC(=O)Nc1nc2ccc(C(=O)C3CC3)cc2[nH]1, which “cell shape (Z-score)” value is on record?
Answer: -16.3

Question: With CC(=O)Oc1cc2c(c(C)c1OC(C)=O)CC=C1[C@@]2(C)CC[C@@]2(C)C3C[C@](C)(C(=O)O)CC[C@]3(C)CC[C@]12C (stereo partly specified) as the compound, how does the “cell shape (Z-score)” value read?
Answer: -0.297

Question: With O=C1NC(=O)/C(=C/c2ccc3nccc(-c4ccncc4)c3c2)S1 as the compound, how does the “cell shape (Z-score)” value read?
Answer: -2.56

Question: Which “cell shape (Z-score)” value does the source give for N=C(NCCCCCCNC(=N)NC(=N)Nc1ccc(Cl)cc1)NC(=N)Nc1ccc(Cl)cc1 here?
Answer: -10.6 and -7.15

Question: With CC(C)CC1NC(=O)C(C)NC1=O (stereo unspecified) as the compound, how does the “cell shape (Z-score)” value read?
Answer: -2.08

Question: CN1c2cc3c(cc2N=C(c2ccc(C(=O)O)cc2)c2ccccc21)C(C)(C)CCC3(C)C was tested. Which “cell shape (Z-score)” value did it give?
Answer: -8.56
